Experimental data published in PMC11006913.
Numbering of substitutions follows the chain as printed.

How the values were obtained:
Test in all cases: PBM; 200 nM protein, PBS
Conditions in all cases: dsDNA, one strand shown
HOXA7 [1] = molecular target: HOXA7 (Homo sapiens, UniProt P31268 116-202)
HOXD13 [2] = molecular target: HOXD13 (Homo sapiens, UniProt P35453 263-343, T313R)
HOXD13 [3] = molecular target: HOXD13 (Homo sapiens, UniProt P35453 263-343)
HOXC10 = HOXC10 (Homo sapiens, UniProt Q9NYD6 254-340, K271E)
HOXD13 [4] = molecular target: HOXD13 (Homo sapiens, UniProt P35453 263-343, T313A)
HOXA7 [5] = molecular target: HOXA7 (Homo sapiens, UniProt P31268 116-202, W177C)
PITX2 = PITX2 (Homo sapiens, UniProt Q99697 72-157)
MSX2 [6] = molecular target: MSX2 (Homo sapiens, UniProt P35548 130-214, R199I)
MSX2 [7] = molecular target: MSX2 (Homo sapiens, UniProt P35548 130-214)
MSX2 [8] = molecular target: MSX2 (Homo sapiens, UniProt P35548 130-214, F161Y)
PROP1 [9] = molecular target: PROP1 (Homo sapiens, UniProt O75360 56-141)
PROP1 [10] = molecular target: PROP1 (Homo sapiens, UniProt O75360 56-141, R99H)
PROP1 [11] = molecular target: PROP1 (Homo sapiens, UniProt O75360 56-141, F88S)
NKX2-6 [12] = molecular target: T1, NKX2-6 (Homo sapiens, UniProt A6NCS4 118-204)
T1 sequence: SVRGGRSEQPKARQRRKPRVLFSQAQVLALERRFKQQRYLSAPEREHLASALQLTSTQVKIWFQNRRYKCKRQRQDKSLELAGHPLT

NKX2-6 [13] = molecular target: T2, NKX2-6 (Homo sapiens, UniProt A6NCS4 118-204, F151L)
T2 sequence: T1 sequence with F34L

HOXC9 = HOXC9 (Homo sapiens, UniProt P31274 178-260, R222W)
HOXC9, sequence (P31274 178-260 R222W): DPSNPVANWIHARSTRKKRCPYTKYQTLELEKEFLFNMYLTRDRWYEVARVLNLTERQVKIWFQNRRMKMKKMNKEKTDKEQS

HOXA7 (Homo sapiens, UniProt P31268 116-202), sequence (P31268 116-202): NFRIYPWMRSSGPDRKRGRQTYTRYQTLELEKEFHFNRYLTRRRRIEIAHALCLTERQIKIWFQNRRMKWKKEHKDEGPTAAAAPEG
HOXA7 (Homo sapiens, UniProt P31268 116-202, W177C), sequence (P31268 116-202 W177C): as the sequence (P31268 116-202) above, with W62C counted along it
MSX2 (Homo sapiens, UniProt P35548 130-214, R199I), sequence (P35548 130-214 R199I): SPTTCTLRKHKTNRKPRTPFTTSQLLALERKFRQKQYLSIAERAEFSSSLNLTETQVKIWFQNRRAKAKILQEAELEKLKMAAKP
MSX2 (Homo sapiens, UniProt P35548 130-214), sequence (P35548 130-214): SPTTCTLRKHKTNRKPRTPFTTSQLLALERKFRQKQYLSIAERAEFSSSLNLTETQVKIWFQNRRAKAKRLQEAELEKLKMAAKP
MSX2 (Homo sapiens, UniProt P35548 130-214, F161Y), sequence (P35548 130-214 F161Y): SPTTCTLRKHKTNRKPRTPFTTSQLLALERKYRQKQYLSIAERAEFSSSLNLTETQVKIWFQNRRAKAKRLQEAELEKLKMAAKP
HOXD13 (Homo sapiens, UniProt P35453 263-343, T313R), sequence (P35453 263-343 T313R): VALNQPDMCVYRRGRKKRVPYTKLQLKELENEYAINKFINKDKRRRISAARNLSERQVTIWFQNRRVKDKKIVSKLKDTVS
HOXD13 (Homo sapiens, UniProt P35453 263-343, T313A), sequence (P35453 263-343 T313A): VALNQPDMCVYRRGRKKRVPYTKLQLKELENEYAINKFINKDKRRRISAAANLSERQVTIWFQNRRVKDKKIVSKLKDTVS
HOXD13 (Homo sapiens, UniProt P35453 263-343), sequence (P35453 263-343): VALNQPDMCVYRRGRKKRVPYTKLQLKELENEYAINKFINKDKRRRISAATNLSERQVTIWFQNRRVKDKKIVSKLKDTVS
PROP1 (Homo sapiens, UniProt O75360 56-141), sequence (O75360 56-141): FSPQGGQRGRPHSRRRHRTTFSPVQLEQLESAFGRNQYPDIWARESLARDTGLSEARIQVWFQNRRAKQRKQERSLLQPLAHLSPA
PROP1 (Homo sapiens, UniProt O75360 56-141, F88S), sequence (O75360 56-141 F88S): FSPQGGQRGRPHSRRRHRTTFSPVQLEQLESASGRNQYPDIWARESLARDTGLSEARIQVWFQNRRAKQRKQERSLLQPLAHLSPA
HOXC10, sequence (Q9NYD6 254-340 K271E): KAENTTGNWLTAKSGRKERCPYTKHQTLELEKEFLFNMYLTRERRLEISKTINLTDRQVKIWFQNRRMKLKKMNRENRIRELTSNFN
PROP1 (Homo sapiens, UniProt O75360 56-141, R99H), sequence (O75360 56-141 R99H): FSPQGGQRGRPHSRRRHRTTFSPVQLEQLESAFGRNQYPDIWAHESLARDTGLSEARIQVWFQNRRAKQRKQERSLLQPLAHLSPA

Sequence: ATATAAAA
- binding signal (HOXA7 [1]): 9.79 upbm affinity estimate (log intensity, higher = more binding, comparable within an allelic series)
- binding signal (HOXD13 [2]): 10.9 upbm affinity estimate (log intensity, higher = more binding, comparable within an allelic series)
- binding signal (HOXD13 [3]): 11.8 upbm affinity estimate (log intensity, higher = more binding, comparable within an allelic series)
- binding signal (HOXC10): 11.3 upbm affinity estimate (log intensity, higher = more binding, comparable within an allelic series)
- binding signal (HOXD13 [4]): 11.7 upbm affinity estimate (log intensity, higher = more binding, comparable within an allelic series)
- binding signal (HOXA7 [5]): 8.84 upbm affinity estimate (log intensity, higher = more binding, comparable within an allelic series)

Sequence: AGGGCATG
- binding signal (HOXA7 [1]): 8.51 upbm affinity estimate (log intensity, higher = more binding, comparable within an allelic series)
- binding signal (PITX2): 7.96 upbm affinity estimate (log intensity, higher = more binding, comparable within an allelic series)
- binding signal (HOXA7 [5]): 8.49 upbm affinity estimate (log intensity, higher = more binding, comparable within an allelic series)

Sequence: ATATTAGA
- binding signal (HOXA7 [1]): 9.95 upbm affinity estimate (log intensity, higher = more binding, comparable within an allelic series)
- binding signal (MSX2 [6]): 11.1 upbm affinity estimate (log intensity, higher = more binding, comparable within an allelic series)
- binding signal (MSX2 [7]): 11.8 upbm affinity estimate (log intensity, higher = more binding, comparable within an allelic series)
- binding signal (MSX2 [8]): 11.5 upbm affinity estimate (log intensity, higher = more binding, comparable within an allelic series)
- binding signal (HOXA7 [5]): 8.88 upbm affinity estimate (log intensity, higher = more binding, comparable within an allelic series)

Sequence: AGCTTTCC
- binding signal (HOXA7 [1]): 8.42 upbm affinity estimate (log intensity, higher = more binding, comparable within an allelic series)
- binding signal (PROP1 [9]): 6.7 upbm affinity estimate (log intensity, higher = more binding, comparable within an allelic series)
- binding signal (PROP1 [10]): 6.84 upbm affinity estimate (log intensity, higher = more binding, comparable within an allelic series)
- binding signal (PROP1 [11]): 7.01 upbm affinity estimate (log intensity, higher = more binding, comparable within an allelic series)
- binding signal (HOXA7 [5]): 8.43 upbm affinity estimate (log intensity, higher = more binding, comparable within an allelic series)

Sequence: CCGGGGGC
- binding signal (HOXA7 [1]): 8.67 upbm affinity estimate (log intensity, higher = more binding, comparable within an allelic series)
- binding signal (NKX2-6 [12]): 9.19 upbm affinity estimate (log intensity, higher = more binding, comparable within an allelic series)
- binding signal (NKX2-6 [13]): 8.93 upbm affinity estimate (log intensity, higher = more binding, comparable within an allelic series)
- binding signal (HOXA7 [5]): 8.26 upbm affinity estimate (log intensity, higher = more binding, comparable within an allelic series)

Sequence: GAGGGACC
- binding signal (HOXA7 [1]): 8.55 upbm affinity estimate (log intensity, higher = more binding, comparable within an allelic series)
- binding signal (MSX2 [6]): 9.48 upbm affinity estimate (log intensity, higher = more binding, comparable within an allelic series)
- binding signal (MSX2 [7]): 9.7 upbm affinity estimate (log intensity, higher = more binding, comparable within an allelic series)
- binding signal (MSX2 [8]): 9.64 upbm affinity estimate (log intensity, higher = more binding, comparable within an allelic series)
- binding signal (HOXA7 [5]): 8.33 upbm affinity estimate (log intensity, higher = more binding, comparable within an allelic series)

Sequence: TATAAAAA
- binding signal (HOXA7 [1]): 9.87 upbm affinity estimate (log intensity, higher = more binding, comparable within an allelic series)
- binding signal (HOXD13 [2]): 10.9 upbm affinity estimate (log intensity, higher = more binding, comparable within an allelic series)
- binding signal (HOXD13 [3]): 11.8 upbm affinity estimate (log intensity, higher = more binding, comparable within an allelic series)
- binding signal (HOXD13 [4]): 11.6 upbm affinity estimate (log intensity, higher = more binding, comparable within an allelic series)
- binding signal (HOXC9): 11.1 upbm affinity estimate (log intensity, higher = more binding, comparable within an allelic series)
- binding signal (HOXA7 [5]): 8.84 upbm affinity estimate (log intensity, higher = more binding, comparable within an allelic series)
